The target of assay [1] is Protein kinase C gamma type (Homo sapiens) (UniProt P05129). To be noted: at 1 µM.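 Also: each value is an averaged percent inhibition of the enzyme.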
Assay [2] addresses T1, Protein kinase C iota type (Homo sapiens) (UniProt P41743).
T1 sequence (whole entry): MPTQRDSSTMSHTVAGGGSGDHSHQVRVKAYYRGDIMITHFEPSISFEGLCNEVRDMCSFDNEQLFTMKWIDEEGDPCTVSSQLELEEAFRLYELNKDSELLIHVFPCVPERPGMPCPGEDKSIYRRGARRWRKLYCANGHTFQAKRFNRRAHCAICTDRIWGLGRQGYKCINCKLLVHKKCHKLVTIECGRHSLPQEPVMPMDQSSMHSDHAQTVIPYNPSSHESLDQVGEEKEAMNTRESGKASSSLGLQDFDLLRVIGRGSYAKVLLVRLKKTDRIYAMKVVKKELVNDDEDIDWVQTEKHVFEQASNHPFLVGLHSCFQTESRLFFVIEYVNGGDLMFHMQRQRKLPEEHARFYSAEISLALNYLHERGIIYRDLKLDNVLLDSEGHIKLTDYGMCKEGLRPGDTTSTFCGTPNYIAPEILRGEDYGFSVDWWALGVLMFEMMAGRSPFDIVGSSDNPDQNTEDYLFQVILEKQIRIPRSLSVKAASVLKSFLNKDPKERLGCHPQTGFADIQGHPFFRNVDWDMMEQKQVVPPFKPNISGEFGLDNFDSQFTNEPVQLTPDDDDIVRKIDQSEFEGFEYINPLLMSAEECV
To be noted: at 0.1 µM.

Assay [3] has as its target T1, Protein kinase C iota type (Homo sapiens). To be noted: at 1 µM.
Assay [4] deals with Protein kinase C theta type (Homo sapiens) (UniProt Q04759). To be noted: at 0.1 µM.
Assay [5] has the same target. To be noted: at 1 µM.
The target of assay [6] is Protein kinase C beta type (Homo sapiens) (UniProt P05771). To be noted: at 0.1 µM.
The target is the same in assay [7]. To be noted: at 1 µM.
Assay [8] concerns the target T2, Serine/threonine-protein kinase D1 (Homo sapiens) (UniProt Q15139).
T2 sequence (whole entry): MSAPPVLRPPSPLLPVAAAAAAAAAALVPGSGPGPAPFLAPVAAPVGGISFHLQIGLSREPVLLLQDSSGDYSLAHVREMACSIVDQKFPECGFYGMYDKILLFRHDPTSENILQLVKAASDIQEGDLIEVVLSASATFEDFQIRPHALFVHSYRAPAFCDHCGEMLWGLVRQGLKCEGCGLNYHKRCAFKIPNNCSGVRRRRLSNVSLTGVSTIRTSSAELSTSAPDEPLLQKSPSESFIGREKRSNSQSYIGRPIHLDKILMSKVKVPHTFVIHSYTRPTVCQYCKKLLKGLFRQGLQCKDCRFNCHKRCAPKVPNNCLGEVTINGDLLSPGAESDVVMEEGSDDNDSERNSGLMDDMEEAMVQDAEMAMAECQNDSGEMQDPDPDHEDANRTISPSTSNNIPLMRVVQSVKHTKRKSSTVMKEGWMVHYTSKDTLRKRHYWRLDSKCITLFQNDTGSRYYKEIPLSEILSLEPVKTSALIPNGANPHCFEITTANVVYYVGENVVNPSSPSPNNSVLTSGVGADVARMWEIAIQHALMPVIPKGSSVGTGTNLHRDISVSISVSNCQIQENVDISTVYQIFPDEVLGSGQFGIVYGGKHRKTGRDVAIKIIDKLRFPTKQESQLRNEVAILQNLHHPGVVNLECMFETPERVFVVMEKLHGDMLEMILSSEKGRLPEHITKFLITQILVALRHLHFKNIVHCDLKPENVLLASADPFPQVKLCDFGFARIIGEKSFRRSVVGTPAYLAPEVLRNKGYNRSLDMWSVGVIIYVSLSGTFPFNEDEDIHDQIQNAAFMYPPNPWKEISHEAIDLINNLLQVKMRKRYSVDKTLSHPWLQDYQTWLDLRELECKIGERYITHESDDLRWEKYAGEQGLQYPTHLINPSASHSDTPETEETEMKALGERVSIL
To be noted: at 0.1 µM.

The target of assay [9] is T2, Serine/threonine-protein kinase D1 (Homo sapiens). To be noted: at 1 µM.
Assay [10] has as its target T3, Serine/threonine-protein kinase D2 (Homo sapiens) (UniProt Q9BZL6).
T3 sequence (whole entry): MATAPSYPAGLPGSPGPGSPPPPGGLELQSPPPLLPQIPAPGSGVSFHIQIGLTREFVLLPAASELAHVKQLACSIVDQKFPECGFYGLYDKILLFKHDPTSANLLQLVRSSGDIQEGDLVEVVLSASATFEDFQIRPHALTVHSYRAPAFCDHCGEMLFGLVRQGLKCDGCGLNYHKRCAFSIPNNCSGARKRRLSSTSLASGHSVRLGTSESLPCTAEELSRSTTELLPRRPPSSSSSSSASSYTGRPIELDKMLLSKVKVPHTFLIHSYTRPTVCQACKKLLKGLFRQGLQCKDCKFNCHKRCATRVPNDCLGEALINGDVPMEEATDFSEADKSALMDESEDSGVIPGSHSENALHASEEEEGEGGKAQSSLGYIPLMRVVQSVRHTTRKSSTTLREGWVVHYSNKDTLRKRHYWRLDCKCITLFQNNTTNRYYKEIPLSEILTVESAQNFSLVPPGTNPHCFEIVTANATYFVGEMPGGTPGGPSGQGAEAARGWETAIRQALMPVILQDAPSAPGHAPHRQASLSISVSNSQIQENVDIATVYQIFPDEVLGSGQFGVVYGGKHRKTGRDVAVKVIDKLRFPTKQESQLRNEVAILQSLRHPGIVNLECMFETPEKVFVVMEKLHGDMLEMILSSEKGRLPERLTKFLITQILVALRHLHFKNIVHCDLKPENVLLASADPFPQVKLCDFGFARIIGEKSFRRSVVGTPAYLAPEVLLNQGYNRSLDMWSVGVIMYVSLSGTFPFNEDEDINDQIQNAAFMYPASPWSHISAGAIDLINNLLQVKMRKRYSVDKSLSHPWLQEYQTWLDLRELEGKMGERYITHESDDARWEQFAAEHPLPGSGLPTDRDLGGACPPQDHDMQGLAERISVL
To be noted: at 0.1 µM.

In assay [11] the target is T3, Serine/threonine-protein kinase D2 (Homo sapiens). To be noted: at 1 µM.
In assay [12] the target is T4, Serine/threonine-protein kinase D3 (Homo sapiens) (UniProt O94806).
T4 sequence (whole entry): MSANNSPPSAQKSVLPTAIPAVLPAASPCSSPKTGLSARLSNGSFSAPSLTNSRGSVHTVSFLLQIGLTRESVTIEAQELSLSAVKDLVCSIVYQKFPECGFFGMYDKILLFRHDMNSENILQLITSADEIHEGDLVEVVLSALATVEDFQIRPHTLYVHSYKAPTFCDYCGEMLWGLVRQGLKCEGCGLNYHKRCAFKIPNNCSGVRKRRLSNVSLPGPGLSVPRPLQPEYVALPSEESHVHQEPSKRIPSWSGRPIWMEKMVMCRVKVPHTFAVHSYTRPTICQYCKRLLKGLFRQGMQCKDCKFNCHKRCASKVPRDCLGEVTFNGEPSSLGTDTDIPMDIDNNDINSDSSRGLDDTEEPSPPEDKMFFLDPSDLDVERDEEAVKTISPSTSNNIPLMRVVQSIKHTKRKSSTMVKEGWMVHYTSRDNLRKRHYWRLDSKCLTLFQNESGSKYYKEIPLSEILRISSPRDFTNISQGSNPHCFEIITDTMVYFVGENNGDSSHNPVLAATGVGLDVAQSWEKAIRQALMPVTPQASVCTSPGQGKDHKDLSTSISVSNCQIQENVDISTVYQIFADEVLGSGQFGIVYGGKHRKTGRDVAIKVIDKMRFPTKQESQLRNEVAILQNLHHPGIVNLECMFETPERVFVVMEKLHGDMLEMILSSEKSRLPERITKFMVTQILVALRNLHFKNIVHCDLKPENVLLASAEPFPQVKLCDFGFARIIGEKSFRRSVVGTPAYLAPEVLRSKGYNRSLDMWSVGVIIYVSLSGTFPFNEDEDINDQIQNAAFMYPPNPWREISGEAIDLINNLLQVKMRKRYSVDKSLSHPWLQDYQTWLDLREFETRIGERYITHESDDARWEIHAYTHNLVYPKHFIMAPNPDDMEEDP
To be noted: at 0.1 µM.

For assay [13], the target named is T4, Serine/threonine-protein kinase D3 (Homo sapiens). To be noted: at 1 µM.
Assay [14] concerns the target T5, cGMP-dependent protein kinase 1 (Homo sapiens) (UniProt Q13976).
T5 sequence (whole entry): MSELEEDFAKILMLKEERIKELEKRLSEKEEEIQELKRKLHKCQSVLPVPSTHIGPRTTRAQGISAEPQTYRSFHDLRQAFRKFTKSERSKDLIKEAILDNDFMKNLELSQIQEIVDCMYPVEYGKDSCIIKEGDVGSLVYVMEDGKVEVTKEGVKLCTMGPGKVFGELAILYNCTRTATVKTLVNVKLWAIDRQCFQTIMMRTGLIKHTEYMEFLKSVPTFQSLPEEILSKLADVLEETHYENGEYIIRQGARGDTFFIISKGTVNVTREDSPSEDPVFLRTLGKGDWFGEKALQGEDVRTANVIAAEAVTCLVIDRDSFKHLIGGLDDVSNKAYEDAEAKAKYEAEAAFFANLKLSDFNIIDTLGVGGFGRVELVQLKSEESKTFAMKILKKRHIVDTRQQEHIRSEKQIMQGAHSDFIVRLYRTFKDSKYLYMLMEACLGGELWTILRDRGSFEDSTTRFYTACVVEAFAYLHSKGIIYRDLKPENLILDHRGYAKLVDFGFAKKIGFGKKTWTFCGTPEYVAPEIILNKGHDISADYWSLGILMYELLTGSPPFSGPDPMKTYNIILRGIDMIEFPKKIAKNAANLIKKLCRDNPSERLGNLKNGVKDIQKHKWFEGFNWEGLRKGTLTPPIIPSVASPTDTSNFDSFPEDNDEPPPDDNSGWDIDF
To be noted: at 0.1 µM.

The target in assay [15] is T5, cGMP-dependent protein kinase 1 (Homo sapiens). To be noted: at 1 µM.
Assay [16] has as its target T6, cGMP-dependent protein kinase 2 (Homo sapiens) (UniProt Q13237).
T6 sequence (whole entry): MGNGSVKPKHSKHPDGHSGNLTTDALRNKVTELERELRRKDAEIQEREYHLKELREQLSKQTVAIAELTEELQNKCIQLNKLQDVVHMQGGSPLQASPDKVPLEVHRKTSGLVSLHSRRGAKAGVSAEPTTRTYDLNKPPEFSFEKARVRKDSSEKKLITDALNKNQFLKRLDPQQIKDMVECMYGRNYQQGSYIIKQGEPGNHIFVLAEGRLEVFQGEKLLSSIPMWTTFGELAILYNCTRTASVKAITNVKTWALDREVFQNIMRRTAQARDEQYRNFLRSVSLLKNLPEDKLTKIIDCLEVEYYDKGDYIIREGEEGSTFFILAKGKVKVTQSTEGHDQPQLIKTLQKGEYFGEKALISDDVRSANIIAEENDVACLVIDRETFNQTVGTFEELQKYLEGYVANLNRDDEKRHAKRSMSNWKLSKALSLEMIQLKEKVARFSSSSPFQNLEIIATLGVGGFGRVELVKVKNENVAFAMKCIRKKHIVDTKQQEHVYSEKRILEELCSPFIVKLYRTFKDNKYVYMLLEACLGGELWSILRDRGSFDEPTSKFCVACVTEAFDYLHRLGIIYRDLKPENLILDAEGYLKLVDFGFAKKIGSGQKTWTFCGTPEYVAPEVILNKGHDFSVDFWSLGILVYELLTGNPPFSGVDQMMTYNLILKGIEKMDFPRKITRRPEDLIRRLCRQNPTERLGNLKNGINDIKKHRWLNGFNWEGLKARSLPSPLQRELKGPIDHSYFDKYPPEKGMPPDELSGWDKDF
To be noted: at 0.1 µM.

The target in assay [17] is T6, cGMP-dependent protein kinase 2 (Homo sapiens). To be noted: at 1 µM.
Assay [18] addresses T7, cAMP-dependent protein kinase catalytic subunit PRKX (Homo sapiens) (UniProt P51817).
T7 sequence (whole entry): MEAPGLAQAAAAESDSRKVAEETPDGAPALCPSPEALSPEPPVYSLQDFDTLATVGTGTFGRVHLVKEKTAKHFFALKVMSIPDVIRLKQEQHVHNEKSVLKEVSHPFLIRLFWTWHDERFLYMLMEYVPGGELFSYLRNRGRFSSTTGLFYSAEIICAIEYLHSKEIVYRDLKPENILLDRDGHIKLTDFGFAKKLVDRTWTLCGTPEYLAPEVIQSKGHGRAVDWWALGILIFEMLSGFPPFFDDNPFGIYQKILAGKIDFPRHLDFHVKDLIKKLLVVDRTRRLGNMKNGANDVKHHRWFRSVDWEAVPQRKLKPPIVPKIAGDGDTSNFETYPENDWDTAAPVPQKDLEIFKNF
To be noted: at 0.1 µM.

In assay [19] the target is T7, cAMP-dependent protein kinase catalytic subunit PRKX (Homo sapiens). To be noted: at 1 µM.
Assay [20] concerns the target Rho-associated protein kinase 1 (Homo sapiens) (UniProt Q13464). To be noted: at 0.1 µM.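 Also: values are mean percent inhibition of ROCK1.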

Structures are written as SMILES.

As usually defined, the inhibition is the drop in the measured response relative to a control, in per cent.

Chain of Protein kinase C theta type (Homo sapiens) (Q04759 whole entry, looked up): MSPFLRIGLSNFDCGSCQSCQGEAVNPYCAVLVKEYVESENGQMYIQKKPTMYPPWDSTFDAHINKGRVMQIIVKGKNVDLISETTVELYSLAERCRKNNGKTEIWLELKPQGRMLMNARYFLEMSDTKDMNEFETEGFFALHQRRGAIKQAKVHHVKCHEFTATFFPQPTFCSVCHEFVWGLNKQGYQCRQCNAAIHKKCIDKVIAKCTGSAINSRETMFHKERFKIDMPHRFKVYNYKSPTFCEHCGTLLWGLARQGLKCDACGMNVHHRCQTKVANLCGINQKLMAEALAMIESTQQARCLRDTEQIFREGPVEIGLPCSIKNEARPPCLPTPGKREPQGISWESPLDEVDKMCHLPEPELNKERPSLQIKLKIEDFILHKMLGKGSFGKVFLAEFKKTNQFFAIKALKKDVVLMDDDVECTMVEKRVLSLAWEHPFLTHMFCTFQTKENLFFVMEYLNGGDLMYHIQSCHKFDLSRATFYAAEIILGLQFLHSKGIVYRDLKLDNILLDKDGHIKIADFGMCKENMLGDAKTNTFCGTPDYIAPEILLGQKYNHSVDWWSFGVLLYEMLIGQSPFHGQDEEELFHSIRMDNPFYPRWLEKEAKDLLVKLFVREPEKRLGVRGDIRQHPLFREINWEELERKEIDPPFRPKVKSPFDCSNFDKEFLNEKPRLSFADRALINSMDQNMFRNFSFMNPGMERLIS
Chain of Protein kinase C beta type (Homo sapiens) (P05771 2-671 limits assumed): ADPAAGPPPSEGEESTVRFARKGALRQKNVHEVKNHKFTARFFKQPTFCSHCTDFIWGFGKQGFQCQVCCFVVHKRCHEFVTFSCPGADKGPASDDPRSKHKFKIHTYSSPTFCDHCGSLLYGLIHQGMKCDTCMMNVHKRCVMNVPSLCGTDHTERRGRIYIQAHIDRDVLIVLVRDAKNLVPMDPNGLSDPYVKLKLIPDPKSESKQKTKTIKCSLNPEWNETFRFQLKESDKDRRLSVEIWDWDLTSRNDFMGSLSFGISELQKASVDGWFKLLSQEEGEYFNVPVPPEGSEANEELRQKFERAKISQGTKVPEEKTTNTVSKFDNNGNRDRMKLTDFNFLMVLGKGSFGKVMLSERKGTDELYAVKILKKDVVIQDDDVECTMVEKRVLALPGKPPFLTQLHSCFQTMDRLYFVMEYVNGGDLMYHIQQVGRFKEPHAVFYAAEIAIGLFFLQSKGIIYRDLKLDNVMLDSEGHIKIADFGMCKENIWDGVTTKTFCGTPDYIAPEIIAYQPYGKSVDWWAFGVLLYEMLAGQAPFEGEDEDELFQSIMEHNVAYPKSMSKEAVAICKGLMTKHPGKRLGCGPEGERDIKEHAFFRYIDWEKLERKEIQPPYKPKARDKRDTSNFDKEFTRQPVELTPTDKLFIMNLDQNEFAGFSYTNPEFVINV
Chain of Rho-associated protein kinase 1 (Homo sapiens) (Q13464 2-1354 limits assumed): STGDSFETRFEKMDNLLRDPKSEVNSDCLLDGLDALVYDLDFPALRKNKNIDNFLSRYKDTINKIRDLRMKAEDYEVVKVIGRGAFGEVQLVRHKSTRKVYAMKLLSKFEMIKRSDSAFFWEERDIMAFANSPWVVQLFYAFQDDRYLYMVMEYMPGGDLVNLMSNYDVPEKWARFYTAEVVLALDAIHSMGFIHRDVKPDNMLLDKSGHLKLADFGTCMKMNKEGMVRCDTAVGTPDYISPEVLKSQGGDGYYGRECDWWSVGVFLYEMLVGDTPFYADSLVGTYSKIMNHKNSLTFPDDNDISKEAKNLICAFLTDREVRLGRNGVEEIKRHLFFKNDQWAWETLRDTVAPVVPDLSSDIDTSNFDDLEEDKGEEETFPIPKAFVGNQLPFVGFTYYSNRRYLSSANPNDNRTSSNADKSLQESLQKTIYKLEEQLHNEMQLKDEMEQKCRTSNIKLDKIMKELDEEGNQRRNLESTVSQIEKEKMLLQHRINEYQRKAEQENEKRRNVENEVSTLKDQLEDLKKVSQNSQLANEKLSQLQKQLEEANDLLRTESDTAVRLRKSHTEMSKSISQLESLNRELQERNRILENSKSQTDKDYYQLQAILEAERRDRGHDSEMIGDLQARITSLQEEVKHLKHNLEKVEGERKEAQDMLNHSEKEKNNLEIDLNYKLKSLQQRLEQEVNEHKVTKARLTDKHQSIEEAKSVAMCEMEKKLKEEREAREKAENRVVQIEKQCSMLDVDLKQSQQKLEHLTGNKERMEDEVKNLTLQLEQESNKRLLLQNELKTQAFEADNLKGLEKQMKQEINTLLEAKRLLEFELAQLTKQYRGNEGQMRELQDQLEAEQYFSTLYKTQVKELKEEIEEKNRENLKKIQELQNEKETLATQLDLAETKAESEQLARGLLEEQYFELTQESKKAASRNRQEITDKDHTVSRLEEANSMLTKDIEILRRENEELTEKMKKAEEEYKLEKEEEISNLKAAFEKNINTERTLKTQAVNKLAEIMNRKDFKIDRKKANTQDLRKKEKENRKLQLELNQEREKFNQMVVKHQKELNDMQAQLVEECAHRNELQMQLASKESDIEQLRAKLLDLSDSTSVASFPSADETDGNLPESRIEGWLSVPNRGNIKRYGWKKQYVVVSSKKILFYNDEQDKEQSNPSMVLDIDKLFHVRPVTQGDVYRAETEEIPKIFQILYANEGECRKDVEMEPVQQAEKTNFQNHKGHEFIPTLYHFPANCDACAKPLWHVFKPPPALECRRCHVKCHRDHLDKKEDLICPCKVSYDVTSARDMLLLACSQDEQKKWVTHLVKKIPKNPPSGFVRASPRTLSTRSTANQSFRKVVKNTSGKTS

On to `COc1cc(Nc2ncc3c(C)nc(-c4cccc(C(F)(F)F)c4)n3n2)cc(OC)c1OC`, for which the inhibition in assay [1] was 7.63%; in [2], 0.74%; in [3] it was 0.54%; in assay [4], 1.87%; in assay [5] it was 5.29%; in [6] it was 1.35%. Further, the inhibition is 2.31% in assay [7]; 1.48% in assay [8]; 2.12% in assay [9]; 1.81% in assay [10]; 4.32% in assay [11]; 2.48% in assay [12]. In addition, the inhibition in [13] turned out to be 2.79%; in assay [14], 0.96%; in assay [15], 5.81%; in assay [16], 4.61%; in assay [17] it was 6.16%; in assay [18], 3%. Further, the inhibition was 7.31% in [19] and -0.86% in [20].
